Assay results from article PMC7862700, “An all-to-all approach to the identification of sequence-specific readers for epigenetic DNA modifications on cytosine”.

Experiments:
Assay in all cases: DAPPL (digital affinity profiling via proximity ligation, sequencing); 10 mM Tris-HCl pH 7.5, 50 mM NaCl, 1 mM DTT, 4% glycerol, room temperature, 30 min; GST-TFs on glutathione beads, 16-mer random dsDNA library, 0.1% formaldehyde crosslink after washing; high values mean tight binding
Conditions in all cases: protein: recombinant; tags: N-terminal GST; dsDNA, one strand shown
FLI1 = target: T1, FLI1 (Homo sapiens, UniProt Q01543 1-452)
T1 sequence: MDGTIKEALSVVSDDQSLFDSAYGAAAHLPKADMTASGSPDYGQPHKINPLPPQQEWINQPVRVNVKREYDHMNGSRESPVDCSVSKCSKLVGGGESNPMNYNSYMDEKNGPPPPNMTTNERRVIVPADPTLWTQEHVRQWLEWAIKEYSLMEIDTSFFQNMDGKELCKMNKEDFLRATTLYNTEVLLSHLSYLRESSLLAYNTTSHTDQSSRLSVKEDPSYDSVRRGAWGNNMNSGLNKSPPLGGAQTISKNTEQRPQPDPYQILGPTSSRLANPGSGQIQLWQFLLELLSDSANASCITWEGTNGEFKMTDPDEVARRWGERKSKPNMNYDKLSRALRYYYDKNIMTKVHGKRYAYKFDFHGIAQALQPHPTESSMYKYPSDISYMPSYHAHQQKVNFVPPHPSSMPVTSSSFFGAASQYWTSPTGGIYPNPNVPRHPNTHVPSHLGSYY
In short: (§1)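 Binding signal is each hexamer's read frequency for a factor divided by its frequency in the tag-only sample. The factors were GST-fused human transcription factors from yeast, captured on glutathione beads, DNA-barcoded and pooled with that sample. Pools were incubated with 200 nmole of a random double-stranded 16-mer DNA library in Tris/NaCl/DTT/glycerol buffer at room temperature for 30 min, then washed, crosslinked with 0.1% formaldehyde, proximity-ligated with BsaI/T4 ligase (1 h, 37 °C), PCR-amplified and sequenced on an Illumina NextSeq500.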

ELF1 = ELF1 (Homo sapiens, UniProt P32519 1-619)
In short: as §1

EHF = target: T2, EHF (Homo sapiens, UniProt Q9NZC4 1-300)
T2 sequence: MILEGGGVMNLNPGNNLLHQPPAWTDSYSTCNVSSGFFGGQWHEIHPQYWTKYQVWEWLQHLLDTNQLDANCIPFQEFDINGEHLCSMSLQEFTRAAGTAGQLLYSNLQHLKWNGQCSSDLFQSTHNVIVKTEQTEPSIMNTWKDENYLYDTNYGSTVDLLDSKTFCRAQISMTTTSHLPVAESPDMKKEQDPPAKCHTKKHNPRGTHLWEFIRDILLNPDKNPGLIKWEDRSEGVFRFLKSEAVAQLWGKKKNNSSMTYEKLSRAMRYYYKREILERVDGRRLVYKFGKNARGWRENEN
In short: as §1

SPIB = SPIB (Homo sapiens, UniProt Q01892 1-262)
In short: as §1

SPIC = target: T3, SPIC (Homo sapiens, UniProt Q8N5J4 1-248)
T3 sequence: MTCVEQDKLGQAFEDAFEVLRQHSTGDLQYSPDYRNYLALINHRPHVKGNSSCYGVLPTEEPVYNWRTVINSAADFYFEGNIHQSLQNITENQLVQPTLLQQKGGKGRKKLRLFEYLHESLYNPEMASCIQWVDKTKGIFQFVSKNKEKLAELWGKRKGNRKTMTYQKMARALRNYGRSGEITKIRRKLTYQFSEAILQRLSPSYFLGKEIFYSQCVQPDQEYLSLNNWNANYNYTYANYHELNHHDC
In short: as §1

ELF4 = ELF4 (Homo sapiens, UniProt Q99607 1-663)
In short: as §1

ELK4 = target: T4, ELK4 (Homo sapiens, UniProt P28324-2 1-405)
T4 sequence: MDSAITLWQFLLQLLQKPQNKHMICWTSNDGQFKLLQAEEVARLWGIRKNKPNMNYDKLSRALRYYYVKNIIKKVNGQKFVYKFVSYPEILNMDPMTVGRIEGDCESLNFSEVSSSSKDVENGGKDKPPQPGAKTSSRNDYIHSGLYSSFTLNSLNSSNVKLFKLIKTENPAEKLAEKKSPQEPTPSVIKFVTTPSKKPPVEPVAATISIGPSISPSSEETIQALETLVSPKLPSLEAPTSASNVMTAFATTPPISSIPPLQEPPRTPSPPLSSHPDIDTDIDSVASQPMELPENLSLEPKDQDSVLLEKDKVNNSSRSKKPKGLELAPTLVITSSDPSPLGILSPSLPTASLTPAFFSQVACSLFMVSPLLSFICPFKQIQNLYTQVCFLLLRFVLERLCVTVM
In short: as §1

ETV2 = target: T5, ETV2 (Homo sapiens, UniProt O00321 1-342)
T5 sequence: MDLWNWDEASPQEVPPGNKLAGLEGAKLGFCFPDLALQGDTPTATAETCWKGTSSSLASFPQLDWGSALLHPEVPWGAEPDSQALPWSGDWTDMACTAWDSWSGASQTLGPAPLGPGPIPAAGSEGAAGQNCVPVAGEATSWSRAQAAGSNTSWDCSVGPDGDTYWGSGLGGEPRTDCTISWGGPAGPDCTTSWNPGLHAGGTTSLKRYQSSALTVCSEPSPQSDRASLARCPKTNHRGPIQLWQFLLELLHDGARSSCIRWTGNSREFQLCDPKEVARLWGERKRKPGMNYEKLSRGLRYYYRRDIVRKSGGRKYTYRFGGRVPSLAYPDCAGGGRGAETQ
In short: as §1

CRX = CRX (Homo sapiens, UniProt O43186 1-299)
In short: as §1

ERF = target: T6, ERF (Homo sapiens, UniProt P50548 1-548)
T6 sequence: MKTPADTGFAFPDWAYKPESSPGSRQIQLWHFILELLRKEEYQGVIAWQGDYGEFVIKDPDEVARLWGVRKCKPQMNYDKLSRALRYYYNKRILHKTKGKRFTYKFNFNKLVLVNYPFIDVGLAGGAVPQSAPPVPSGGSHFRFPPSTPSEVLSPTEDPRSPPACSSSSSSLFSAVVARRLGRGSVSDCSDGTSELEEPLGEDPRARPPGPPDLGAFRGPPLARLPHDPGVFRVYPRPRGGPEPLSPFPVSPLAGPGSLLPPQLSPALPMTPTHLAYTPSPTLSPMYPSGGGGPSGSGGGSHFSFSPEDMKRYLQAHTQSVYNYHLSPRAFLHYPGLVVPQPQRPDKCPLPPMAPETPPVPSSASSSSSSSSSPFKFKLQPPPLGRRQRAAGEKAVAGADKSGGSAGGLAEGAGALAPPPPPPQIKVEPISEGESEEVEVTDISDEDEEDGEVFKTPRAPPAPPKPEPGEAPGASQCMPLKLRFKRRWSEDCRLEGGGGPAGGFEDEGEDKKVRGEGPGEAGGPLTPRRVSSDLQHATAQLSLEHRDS
In short: as §1

ETV7 = target: T7, ETV7 (Homo sapiens, UniProt Q9Y603 1-341)
T7 sequence: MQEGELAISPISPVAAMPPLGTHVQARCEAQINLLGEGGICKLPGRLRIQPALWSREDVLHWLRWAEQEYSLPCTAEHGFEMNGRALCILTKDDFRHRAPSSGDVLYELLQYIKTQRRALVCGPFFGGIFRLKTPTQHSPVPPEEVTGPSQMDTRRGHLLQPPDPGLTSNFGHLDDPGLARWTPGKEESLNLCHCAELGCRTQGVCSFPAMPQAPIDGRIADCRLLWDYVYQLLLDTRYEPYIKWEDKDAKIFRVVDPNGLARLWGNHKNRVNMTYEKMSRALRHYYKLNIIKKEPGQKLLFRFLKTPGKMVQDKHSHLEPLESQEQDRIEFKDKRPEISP
In short: as §1

ETV6 = ETV6 (Homo sapiens, UniProt P41212 1-452)
In short: as §1

ELF1, sequence (P32519 whole entry): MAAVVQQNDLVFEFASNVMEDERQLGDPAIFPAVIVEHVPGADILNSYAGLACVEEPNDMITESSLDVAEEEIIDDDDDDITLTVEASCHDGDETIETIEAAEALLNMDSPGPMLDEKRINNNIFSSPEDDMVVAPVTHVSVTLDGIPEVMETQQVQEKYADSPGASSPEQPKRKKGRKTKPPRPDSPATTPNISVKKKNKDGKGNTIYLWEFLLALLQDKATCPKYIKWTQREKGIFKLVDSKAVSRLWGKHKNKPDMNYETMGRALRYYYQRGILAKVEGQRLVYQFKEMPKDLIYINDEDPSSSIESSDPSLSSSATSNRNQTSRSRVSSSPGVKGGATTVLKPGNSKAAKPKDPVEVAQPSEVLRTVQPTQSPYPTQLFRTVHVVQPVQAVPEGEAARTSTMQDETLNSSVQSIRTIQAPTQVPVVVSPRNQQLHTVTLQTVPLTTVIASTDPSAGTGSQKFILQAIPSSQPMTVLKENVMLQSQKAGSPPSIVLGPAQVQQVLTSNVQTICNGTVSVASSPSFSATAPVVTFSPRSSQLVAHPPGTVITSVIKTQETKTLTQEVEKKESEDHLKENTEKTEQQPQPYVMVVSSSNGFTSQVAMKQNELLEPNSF
ETV6, sequence (P41212 whole entry): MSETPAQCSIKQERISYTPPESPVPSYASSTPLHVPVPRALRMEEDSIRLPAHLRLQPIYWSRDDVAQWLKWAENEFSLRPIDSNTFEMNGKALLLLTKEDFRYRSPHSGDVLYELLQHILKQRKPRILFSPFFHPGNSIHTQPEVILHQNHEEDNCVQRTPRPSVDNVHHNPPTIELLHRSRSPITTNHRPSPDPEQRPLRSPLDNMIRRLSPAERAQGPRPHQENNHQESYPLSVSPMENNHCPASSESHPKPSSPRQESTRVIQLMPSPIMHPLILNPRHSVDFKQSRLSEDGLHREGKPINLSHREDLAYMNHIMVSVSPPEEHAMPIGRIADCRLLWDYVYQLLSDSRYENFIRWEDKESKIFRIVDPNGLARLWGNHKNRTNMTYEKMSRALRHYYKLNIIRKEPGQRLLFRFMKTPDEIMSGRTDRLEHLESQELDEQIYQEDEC
ELF4, sequence (Q99607 whole entry): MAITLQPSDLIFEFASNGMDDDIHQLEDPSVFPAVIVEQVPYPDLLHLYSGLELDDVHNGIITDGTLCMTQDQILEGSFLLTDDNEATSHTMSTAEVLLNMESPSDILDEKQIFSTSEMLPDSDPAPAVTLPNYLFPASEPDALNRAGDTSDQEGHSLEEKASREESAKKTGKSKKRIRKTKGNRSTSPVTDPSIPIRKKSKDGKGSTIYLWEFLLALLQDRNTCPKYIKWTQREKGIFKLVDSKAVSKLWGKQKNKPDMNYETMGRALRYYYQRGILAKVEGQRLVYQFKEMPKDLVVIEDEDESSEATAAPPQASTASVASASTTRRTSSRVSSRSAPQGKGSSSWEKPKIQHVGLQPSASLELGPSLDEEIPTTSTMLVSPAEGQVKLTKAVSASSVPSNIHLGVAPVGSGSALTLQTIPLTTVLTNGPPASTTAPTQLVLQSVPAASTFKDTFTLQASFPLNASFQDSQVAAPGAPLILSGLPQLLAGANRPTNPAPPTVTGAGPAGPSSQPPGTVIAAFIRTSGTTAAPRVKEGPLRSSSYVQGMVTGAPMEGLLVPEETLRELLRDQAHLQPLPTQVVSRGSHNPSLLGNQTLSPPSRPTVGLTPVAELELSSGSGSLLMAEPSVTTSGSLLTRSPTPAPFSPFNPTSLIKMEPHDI
SPIB, sequence (Q01892 whole entry): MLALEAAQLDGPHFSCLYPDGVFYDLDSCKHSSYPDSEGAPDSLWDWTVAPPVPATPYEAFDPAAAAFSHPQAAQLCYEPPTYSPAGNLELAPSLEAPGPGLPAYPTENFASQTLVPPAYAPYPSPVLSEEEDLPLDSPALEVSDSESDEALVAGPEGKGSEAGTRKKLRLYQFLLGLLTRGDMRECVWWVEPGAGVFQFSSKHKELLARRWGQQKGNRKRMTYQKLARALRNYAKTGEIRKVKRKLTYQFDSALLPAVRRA
CRX, sequence (O43186 whole entry): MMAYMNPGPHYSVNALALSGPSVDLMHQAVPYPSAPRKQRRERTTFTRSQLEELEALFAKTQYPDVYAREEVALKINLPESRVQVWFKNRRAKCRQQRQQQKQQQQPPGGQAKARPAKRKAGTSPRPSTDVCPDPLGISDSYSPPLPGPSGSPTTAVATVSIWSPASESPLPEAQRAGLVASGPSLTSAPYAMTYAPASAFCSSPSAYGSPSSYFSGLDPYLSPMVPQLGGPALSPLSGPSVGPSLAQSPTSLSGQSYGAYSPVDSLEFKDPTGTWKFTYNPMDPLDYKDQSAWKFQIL

## TAGTTG
FLI1
  binding signal: 1.04 fold enrichment (6-mer frequency, TF over GST control)
ELF1
  binding signal: 1.01 fold enrichment (6-mer frequency, TF over GST control)
EHF
  binding signal: 1.01 fold enrichment (6-mer frequency, TF over GST control)
SPIB
  binding signal: 1.02 fold enrichment (6-mer frequency, TF over GST control)
SPIC
  binding signal: 1 fold enrichment (6-mer frequency, TF over GST control)
ELF4
  binding signal: 1.01 fold enrichment (6-mer frequency, TF over GST control)
ELK4
  binding signal: 1.18 fold enrichment (6-mer frequency, TF over GST control)
ETV2
  binding signal: 1.01 fold enrichment (6-mer frequency, TF over GST control)
CRX
  binding signal: 1.03 fold enrichment (6-mer frequency, TF over GST control)
ERF
  binding signal: 1.07 fold enrichment (6-mer frequency, TF over GST control)
ETV7
  binding signal: 1.02 fold enrichment (6-mer frequency, TF over GST control)
ETV6
  binding signal: 1.01 fold enrichment (6-mer frequency, TF over GST control)
